# In the library only some 3.2% were active in any assay of this set; here they are far more common.
# rCAG RNA binder: binds r(CAG) RNA repeats; r(CAG) RNA repeat, TO-PRO-1 dye displacement fluorescence; inhibition, % at 3 µM; actives 1.3% (n = 370,000);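 active means inhibition above the plate cutoff, the mean of all test compounds on that plate plus 3 SD, cut at about 35% in these data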;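 further: 0% = DMSO alone and 100% = 100 µM mitoxantrone as full dye displacement; higher means more dye released from RNA so lower well fluorescence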
# sPLA2-III inh: Inhibits HGIII-sPLA2 liposome hydrolysis, primary screen; Q9NZ20; QFRET BODIPY PC-A2 liposome hydrolysis, fluorescence; inhibition, % at 12.2 µM; actives 0.56% (n = 370,000); AID 743126;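 active means inhibition above mean plus 3 SD of compounds lying within the high and low control bounds, cut at about 19% in these data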;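 further: 0% = median of test compound wells and 100% = no enzyme DMSO wells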
# Target sequence (Q9NZ20 whole entry, looked up): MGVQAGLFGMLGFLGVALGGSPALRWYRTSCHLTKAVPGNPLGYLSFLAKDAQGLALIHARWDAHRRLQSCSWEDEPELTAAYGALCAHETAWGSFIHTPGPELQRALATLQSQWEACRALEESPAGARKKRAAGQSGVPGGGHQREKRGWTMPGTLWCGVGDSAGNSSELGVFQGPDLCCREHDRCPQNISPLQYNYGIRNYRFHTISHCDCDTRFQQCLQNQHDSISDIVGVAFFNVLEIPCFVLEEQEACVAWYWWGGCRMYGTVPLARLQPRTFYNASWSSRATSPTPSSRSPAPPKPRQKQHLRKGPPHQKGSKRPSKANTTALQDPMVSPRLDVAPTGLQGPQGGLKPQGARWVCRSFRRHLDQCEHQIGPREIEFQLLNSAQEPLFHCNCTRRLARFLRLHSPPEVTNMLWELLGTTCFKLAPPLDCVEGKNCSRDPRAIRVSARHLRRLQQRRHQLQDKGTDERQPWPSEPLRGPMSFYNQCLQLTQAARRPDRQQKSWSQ
# MsrA inh: inhibitors of bovine MsrA; inhibition, % at 15.5 µM; purified bovine MsrA, absorbance read-out; AID 651718; actives 0.75% (n = 360,000); in the data active means inhibition above about 4.5%;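 further: 0% = vehicle wells with enzyme and 100% = reference inhibitor wells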
# PG9 Ab binder: binds the HIV-1 gp120 antibody PG9. TR-FRET gp120-PG9 antibody binding. inhibition, % at 6.7 µM. actives 0.43% (n = 360,000). AID 624416; in the data active means inhibition above about 8.5%
# MsrA act: bovine methionine sulfoxide reductase A activation; activation, % at 10.6 µM; actives 0.3% (n = 360,000); purified bovine MsrA, absorbance read-out; in the data active means activation above about 7.5%;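 further: 0% = vehicle and 100% = reference activator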
# rCAG bind conf: r(CAG) RNA repeat binding, confirmation; shares compounds with rCAG RNA binder; TO-PRO-1 dye displacement fluorescence; inhibition, % at 3 µM; actives 70% (n = 4,300); AID 652065;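 active means inhibition above a per-plate cutoff, the mean inhibition of sample wells plus 3 SD, cut at about 35% in these data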;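 further: loss of TO-PRO-1 fluorescence as compound displaces dye from 1x1 AA loop RNA; 0% = DMSO only wells and 100% = 100 µM mitoxantrone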
# DNA CAG counter: DNA CAG dye complex inhibition counter-screen | shares compounds with rCAG RNA binder | d(CAG) DNA oligo TO-PRO-1 dye displacement, fluorescence | inhibition, % at 3 µM | actives 94% (n = 4,300) | AID 652068;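 active means inhibition above its plate's cutoff, the mean test-well inhibition plus 3 SD, cut at about 4.8% in these data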;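 further: 0% = DNA dye mix with DMSO and 100% = 100 µM mitoxantrone; hits displace the dye from DNA and so lower well fluorescence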
# Active calls of the source: *; / = no result shown.
SMILES,rCAG RNA binder,sPLA2-III inh,MsrA inh,PG9 Ab binder,MsrA act,rCAG bind conf,DNA CAG counter
Cn1c(=S)[nH]c2scc(-c3cccs3)c2c1=O,6,11,3,4,6,/,/
O=C1CS(=O)(=O)N(Cc2cccc(F)c2)c2ccc(Br)cc21,52*,-27,1,-1,-2,27,14*
COC(=O)[C@]12C[C@H](CC(=O)NCc3ccc(C)o3)C(=O)N(Cc3ccco3)C1=C[C@H](C(C)(C)C)O[C@@H]2C,3,0,/,/,/,/,/
O=[N+]([O-])c1cccc(N/N=C/c2cc([N+](=O)[O-])ccc2O)c1,36*,-1,2,-1,-15,27,10*
CC(C)(C)c1ccc(S(=O)(=O)NC(=O)C2(C)CCN2C(=O)CC2CCCC2)cc1 (stereo not given),37*,-14,-1,0,-3,22,3
CCCCN1C(=O)c2ccccc2NC1c1ccc(OC)c(COc2ccc(NC(C)=O)cc2)c1 (stereo not given),/,-8,/,/,/,/,/
COc1cc2[nH]c(=S)nc(Nc3ccc(NC(C)=O)cc3)c2cc1OC,37*,-5,3,-6,-1,8,6.4*
O=C(O)C/C(=C\c1cc2c(cc1Br)OCO2)c1nc2ccccc2s1,35*,-8,1,1,-14,36*,9.5*
O=C(Cc1ccccc1)N/N=C/c1cc(Br)cc(Br)c1O,11,12,1,-1,-7,/,/
Cc1cc(NS(=O)(=O)c2ccc(NC(=O)c3oc4ccccc4c3C)cc2)no1,41*,-39,0,1,1,41*,11*
CCOC(=O)[C@]12CCCC3=C1N(CCC3)C(=O)[C@@H](CC(=O)NCc1ccc(C)o1)C2,-1,-6,/,/,/,/,/
COC(=O)CC1=NN(c2ccc(OC)cc2)C(=O)C1,43*,-4,0,-3,-4,2,0
COc1cc(-c2nnc(SCC(=O)N3C(C)CCCC3C)o2)cc(OC)c1OC (stereo not given),-2,-1,/,/,/,/,/
O=C(CCc1ccccc1)N[C@H]1[C@H](OCc2ccccc2)CCC[C@@]12C(=O)N(Cc1ccccc1)c1ccc(-c3ccccn3)cc12,7,2,/,/,/,/,/
O=C(NC1CC1)C1Nc2ccc(OC(F)(F)F)cc2C2C=CCC12 (stereo not given),43*,-6,-1,0,-3,2,0
CC(C)(C)C(=O)Nc1ccc(C(=O)NNC(=O)c2ccccc2)cc1,-3,0,0,-2,-9,/,/
O=C(/C=C/c1cccs1)Nc1sc2c(c1C(=O)O)CCCC2,53*,-10,2,-3,-4,28,6.7*
O=C1CCC[C@H]2C[C@H](NCc3ccccc3Cl)CC[C@]23CCCN13,/,0,/,/,/,/,/
COc1cc(/C=N/N=C(/C(=O)c2ccccc2)c2ccccc2)cc(OC)c1O,8,-9,-1,0,-4,/,/
C/C(=N\NC(=O)c1ccccc1O)c1cccc(NC(=O)c2ccccc2)c1,8,-5,0,-2,-2,/,/
CCOc1ccc(Oc2ccc(NS(=O)(=O)c3cc(C(=O)O)ccc3Cl)cc2)cc1,38*,-27,1,1,-1,39*,11*
N#Cc1c(-c2ccccc2)nc(SCC(=O)Nc2ccccc2)[nH]c1=O,29,-31,1,4,-2,/,/
CC12C(=O)N(c3ccccc3C(=O)O)C(=O)C1C1C=CC2C1 (stereo not given),2,-2,1,1,1,/,/
Cc1cccc(C)c1NC(=O)C1CCCN1S(=O)(=O)c1cccc2cccnc12 (stereo not given),1,4,/,/,/,/,/
CCCC(C(=O)O)n1c(O)c(C=C2N=c3ccccc3=N2)sc1=S (stereo not given),58*,-4,1,-2,-8,54*,17*
SMILES,rCAG RNA binder,sPLA2-III inh,MsrA inh,PG9 Ab binder,MsrA act,rCAG bind conf,DNA CAG counter
CC1(C)C=Cc2ccc(O)c(C(=O)/C=C/c3ccccc3)c2O1,/,4,/,/,/,/,/
COc1ccccc1-c1cccc2c3c([nH]c12)[C@@H]1C[C@H]2[C@@H](CN1CC3)[C@H](C)ON2C,5,2,/,/,/,/,/
COc1ccc2nc3cccc(OC)c3nc2c1,1,1,1,-15,1,/,/
COc1ccc(/C=C2\SC(=NCc3ccccc3)NC2=O)cc1,8,7,2,0,-1,/,/
O=C(CSc1nc2ccccc2c(=O)n1-c1ccc(F)cc1)NCc1ccco1,/,/,/,/,-1,/,/
Cc1ccc([C@@H]2CC=C(C(=O)O)[C@H](c3cccc(Cl)c3)N2S(=O)(=O)c2ccccc2C)cc1,82*,-38,-1,0,-6,77*,43*
Cc1ccc(/C=N/NC(=S)NC2CCS(=O)(=O)C2)cc1 (stereo not given),0,7,2,0,-3,/,/
O=C1NC(=S)/C(=C\c2ccc(-c3ccccc3Cl)o2)S1,80*,-8,1,1,-11,67*,34*
CCc1nnn2c1Cn1c3ccccc3c(=O)n1[C@@H](C)C2,4,-1,/,/,/,/,/
CC(C)CN1C(=O)C[C@]2(C(=O)N(C)c3ccc(NS(=O)(=O)C4CCCCC4)cc32)C1c1ccccc1 (stereo not given in full),4,2,/,/,/,/,/
O=C(Nc1c(-c2ccccc2)nc2ncccn12)C1CC1,-1,0,/,/,/,/,/
O=C(O)CCCN1C(=O)/C(=C/C=C/c2ccco2)SC1=S,60*,-13,0,-3,-6,51*,19*
Cc1ccc(C)c(OCC(=O)Nc2ccc(S(=O)(=O)Nc3onc(C)c3C)cc2)c1,48*,-23,0,-3,1,46*,13*
COC(=O)c1cc(NS(=O)(=O)c2ccc(Cl)c(N3C(=O)c4ccc(C(=O)O)cc4C3=O)c2)cc(C(=O)OC)c1,52*,-16,2,0,-14,45*,13*
Cc1cc(Cl)ccc1OC(C)C(=O)Nc1ccc(S(=O)(=O)Nc2cnc3ccccc3n2)cc1 (stereo not given),80*,-108,1,-1,-6,90*,57*
Cc1cc(NS(=O)(=O)c2ccc(NC(=O)COc3ccc(Br)cc3)cc2)nc(C)n1,36*,-31,1,3,-5,35*,10*
